Results: PubChem BioAssay (EPA / NIEHS)
Several values for one entry are separate records, joined by “and”; a condition that tells them apart may be missing. Equal values may be shown once. Some structures have more than one record in an assay (separate samples or runs), and their calls can disagree. Activity calls are given as the source filed them. Rule for the calls: active = hit-call score of the fitted dose curve at least 0.9, where 1 is the maximum; inactive = score below 0.9.

target: Paired box protein Pax-6 (Homo sapiens) (UniProt P26367); assay: ATG_Pax6_CIS: Attagene CIS-FACTORIAL HepG2 Assay for human Paired Box 6 (PAX6) (AID 2282956); conditions: HepG2 CIS-FACTORIAL PAX6 reporter transcription, RNA readout; actives raise or lower the signal
In short: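 Readout: reporter transcript fluorescence after RT-PCR and capillary electrophoresis. Cells: HepG2, transiently transfected with cis-regulated MRTUs. Exposure 24 h. Gain or loss of signal fitted bidirectionally relative to DMSO.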

Sequence of Paired box protein Pax-6 (Homo sapiens) (P26367 whole entry, looked up): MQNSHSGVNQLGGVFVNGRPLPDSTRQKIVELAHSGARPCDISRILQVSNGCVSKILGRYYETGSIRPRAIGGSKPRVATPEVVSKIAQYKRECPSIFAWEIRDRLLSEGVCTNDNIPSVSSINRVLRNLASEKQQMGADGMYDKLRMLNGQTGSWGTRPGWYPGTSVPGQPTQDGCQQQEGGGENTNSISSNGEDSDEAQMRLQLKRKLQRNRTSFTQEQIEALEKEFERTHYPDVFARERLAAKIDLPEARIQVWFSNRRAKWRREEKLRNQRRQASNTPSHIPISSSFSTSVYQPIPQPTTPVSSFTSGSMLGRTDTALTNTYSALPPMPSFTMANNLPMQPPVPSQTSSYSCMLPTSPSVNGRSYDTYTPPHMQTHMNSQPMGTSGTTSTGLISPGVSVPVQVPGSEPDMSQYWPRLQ

Structure (SMILES) | outcome
OCC(F)(F)C(F)(F)C(F)(F)F | inactive
O=C(CC(=O)C(F)(F)C(F)(F)F)C(F)(F)F | inactive
Oc1ccc(Nc2ccccc2)cc1 | inactive
COC(=O)CCC(F)(F)C(F)(F)C(F)(F)C(F)(F)F | inactive
CCCCCCCOC(=O)c1ccccc1C(=O)OCCCCCCC | inactive
OCC(F)(F)C(F)(F)C(F)(F)C(F)(F)C(F)(F)C(F)F | inactive
FC(F)(F)C(F)(F)C(F)(F)C(F)(F)C(F)(F)C(F)(F)CC1CO1 (configuration not stated) | inactive
CC/C=C\CCOC(=O)c1ccccc1 | inactive
CS(C)(=O)=O | inactive
C=CC(F)(F)C(F)(F)C(F)(F)C(F)(F)C(F)(F)C(F)(F)C(F)(F)C(F)(F)C=C | inactive

tested on: not listed separately; assay: ATG_PXRE_CIS: Attagene CIS-FACTORIAL HepG2 Assay for human Pregnane X Receptor Element (PXRE) (AID 2282957); conditions: HepG2 Attagene CIS-FACTORIAL PXRE reporter, mRNA; actives raise or lower the signal
In short: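 Fluorescent capillary electrophoresis of amplified reporter cDNA gave the signal, collected 24 h after dosing HepG2 cells that held transfected cis-element reporter constructs.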

Structure (SMILES) | AC50 | outcome
O=C(O)C(F)(OC(F)(F)C(F)(OC(F)(F)C(F)(OC(F)(F)C(F)(F)C(F)(F)F)C(F)(F)F)C(F)(F)F)C(F)(F)F (configuration not stated) | 83.3 µM (active) | inactive
O=C(O)C(F)(F)C(F)(F)C(F)(F)C(F)(F)C(F)(F)C(F)(F)C(F)(F)C(F)(F)Cl | 13.7 µM (active) | inactive
c1ccc(-c2ccccc2-c2ccccc2)cc1 | 5.73 µM (active) | –
CNC(=S)NC | 24.9 µM (active) | –
OCCCC(F)(F)C(F)(F)C(F)(F)C(F)(F)C(F)(F)C(F)(F)C(F)(F)F | 79.6 µM (active) | inactive
CCN(CC)c1ccc2c(C)cc(=O)oc2c1 | 2.92 µM (active) | –
O=C(O)C(F)(F)C(F)(F)C(F)(F)C(F)(F)C(F)(F)C(F)(F)C(F)(F)C(F)(F)C(F)(F)C(F)(F)C(F)(F)C(F)(F)C(F)(F)F | 21.8 µM (active) | –
FC(F)(F)C(F)(F)C(F)(F)C(F)(F)CCI | – | inactive
Cc1ccc(S(=O)(=O)NCl)cc1 | 131 µM (active) | inactive
C=CC(=O)OCC(F)(F)C(F)(F)C(F)(F)C(F)(F)C(F)(F)C(F)(F)C(F)(F)F | – | inactive
C#C[C@]1(O)CC[C@H]2[C@@H]3CCc4cc(OC)ccc4[C@H]3CC[C@@]21C | 5.32 µM (active) | –
O=C(O)C(F)(F)C(F)(F)OC(F)(F)F | – | inactive
CCCCCCCCCCCCCCCC[N+](C)(C)Cc1ccccc1 | – | inactive
CCO[Si](CCC(F)(F)C(F)(F)C(F)(F)C(F)(F)C(F)(F)C(F)(F)F)(OCC)OCC | – | inactive
c1ccc(B(c2ccccc2)c2ccccc2)cc1 | 5.22 µM (active) | –
C=C(C)C(=O)OCCC(F)(F)C(F)(F)C(F)(F)C(F)(F)C(F)(C(F)(F)F)C(F)(F)F | – | inactive
COC(=O)C1CCC(C(=O)OC)CC1 (configuration not stated) | – | inactive

Structure (SMILES) | AC50 | outcome
CC(C)OC(=O)c1ccccc1C(=O)OC(C)C | 3.7 µM (active) | –
CCCCCCC(C)OC(=O)CCCCC(=O)OC(C)CCCCCC (configuration not stated) | 12.8 µM (active) | –
C=CC(F)(F)C(F)(F)C(F)(F)C(F)(F)C(F)(F)C(F)(F)C(F)(F)C(F)(F)F | – | inactive
C(=C(c1ccccc1)c1ccccc1)c1ccccc1 | 4.4 µM (active) | –
O=C(O)C(F)(F)C(F)(F)C(F)(F)F | – | inactive
OC[C@@H](O)[C@@H](O)[C@H](O)[C@@H](O)CO | 26.3 µM (active) | inactive
O=C(OCCOCCOCCOC(=O)c1ccccc1)c1ccccc1 | – | inactive
OCC(F)(F)C(F)(F)C(F)(F)F | – | inactive
O=C(CC(=O)C(F)(F)C(F)(F)F)C(F)(F)F | 76.4 µM (active) | inactive
Oc1ccc(Nc2ccccc2)cc1 | 21.9 µM (active) | –
COC(=O)CCC(F)(F)C(F)(F)C(F)(F)C(F)(F)F | – | inactive
CCCCCCCOC(=O)c1ccccc1C(=O)OCCCCCCC | 5.36 µM (active) | –
OCC(F)(F)C(F)(F)C(F)(F)C(F)(F)C(F)(F)C(F)F | – | inactive
FC(F)(F)C(F)(F)C(F)(F)C(F)(F)C(F)(F)C(F)(F)CC1CO1 (configuration not stated) | – | inactive
CC/C=C\CCOC(=O)c1ccccc1 | – | inactive
CS(C)(=O)=O | 4.43 µM (active) | –
C=CC(F)(F)C(F)(F)C(F)(F)C(F)(F)C(F)(F)C(F)(F)C(F)(F)C(F)(F)C=C | – | inactive

tested on: not listed separately; assay: ATG_PPRE_CIS: Attagene CIS-FACTORIAL HepG2 Assay for human Peroxisome Proliferator-activated Response Element (PPRE) (AID 2282958); conditions: HepG2 PPRE cis-element reporter, Attagene transcription factor profiling; actives raise or lower the signal
In short: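 Multiplexed reporter transcription units under cis-regulatory promoters were transfected into HepG2 cells to capture endogenous factor activity. A 24 h incubation preceded RNA isolation and fluorescent RT-PCR fragment analysis.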

Structure (SMILES) | outcome | AC50
O=C(O)C(F)(OC(F)(F)C(F)(OC(F)(F)C(F)(OC(F)(F)C(F)(F)C(F)(F)F)C(F)(F)F)C(F)(F)F)C(F)(F)F (configuration not stated) | inactive | –
O=C(O)C(F)(F)C(F)(F)C(F)(F)C(F)(F)C(F)(F)C(F)(F)C(F)(F)C(F)(F)Cl | – | 39.2 µM (active) and 35.4 µM (active)
c1ccc(-c2ccccc2-c2ccccc2)cc1 | inactive | –
CNC(=S)NC | inactive | –
OCCCC(F)(F)C(F)(F)C(F)(F)C(F)(F)C(F)(F)C(F)(F)C(F)(F)F | inactive | –
CCN(CC)c1ccc2c(C)cc(=O)oc2c1 | – | 50.2 µM (active)
O=C(O)C(F)(F)C(F)(F)C(F)(F)C(F)(F)C(F)(F)C(F)(F)C(F)(F)C(F)(F)C(F)(F)C(F)(F)C(F)(F)C(F)(F)C(F)(F)F | inactive | –
FC(F)(F)C(F)(F)C(F)(F)C(F)(F)CCI | inactive | –
C=CC(=O)OCC(F)(F)C(F)(F)C(F)(F)C(F)(F)C(F)(F)C(F)(F)C(F)(F)F | inactive | –
C#C[C@]1(O)CC[C@H]2[C@@H]3CCc4cc(OC)ccc4[C@H]3CC[C@@]21C | inactive | –
O=C(O)C(F)(F)C(F)(F)OC(F)(F)F | inactive | –
CCCCCCCCCCCCCCCC[N+](C)(C)Cc1ccccc1 | inactive | –
CCO[Si](CCC(F)(F)C(F)(F)C(F)(F)C(F)(F)C(F)(F)C(F)(F)F)(OCC)OCC | inactive | –
c1ccc(B(c2ccccc2)c2ccccc2)cc1 | inactive | –
C=C(C)C(=O)OCCC(F)(F)C(F)(F)C(F)(F)C(F)(F)C(F)(C(F)(F)F)C(F)(F)F | inactive | –
COC(=O)C1CCC(C(=O)OC)CC1 (configuration not stated) | inactive | –

Structure (SMILES) | outcome | AC50
CC(C)OC(=O)c1ccccc1C(=O)OC(C)C | inactive | –
CCCCCCC(C)OC(=O)CCCCC(=O)OC(C)CCCCCC (configuration not stated) | inactive | –
C=CC(F)(F)C(F)(F)C(F)(F)C(F)(F)C(F)(F)C(F)(F)C(F)(F)C(F)(F)F | inactive | –
C(=C(c1ccccc1)c1ccccc1)c1ccccc1 | inactive | –
O=C(O)C(F)(F)C(F)(F)C(F)(F)F | inactive | –
O=C(OCCOCCOCCOC(=O)c1ccccc1)c1ccccc1 | inactive | –
OCC(F)(F)C(F)(F)C(F)(F)F | inactive | –
O=C(CC(=O)C(F)(F)C(F)(F)F)C(F)(F)F | – | 51.2 µM (active) and 64 µM (active)
Oc1ccc(Nc2ccccc2)cc1 | inactive | –
COC(=O)CCC(F)(F)C(F)(F)C(F)(F)C(F)(F)F | inactive | –
CCCCCCCOC(=O)c1ccccc1C(=O)OCCCCCCC | inactive | –
OCC(F)(F)C(F)(F)C(F)(F)C(F)(F)C(F)(F)C(F)F | inactive | –
FC(F)(F)C(F)(F)C(F)(F)C(F)(F)C(F)(F)C(F)(F)CC1CO1 (configuration not stated) | inactive | –
CC/C=C\CCOC(=O)c1ccccc1 | inactive | –
CS(C)(=O)=O | inactive | –
C=CC(F)(F)C(F)(F)C(F)(F)C(F)(F)C(F)(F)C(F)(F)C(F)(F)C(F)(F)C=C | inactive | –
